Assay [1] is described as follows: resazurin metabolic signal in HepG2 cells – cell-based, resazurin fluorescence, 24 h, PK04 Diversity Set, profiling panel (AID 1172). Note: test concentration not given here. To be noted: HepG2 viability, higher = more signal. (The colour change of resazurin is a common sign of viable cells or microbes.)
Assay [2] is described as follows: budding yeast growth changes without added modifier – OD600, strain BY4716, 24 h, basal condition, primary screen (AID 1173). To be noted: S. cerevisiae BY4716 growth, OD600, 24 h; higher = more signal, called active from +8 up or from −8 down.
The nature of assay [3]: viability profiling in MM1S myeloma cells – cell-based, resazurin fluorescence, basal, 24 h, PK04 Diversity Set, profiling panel (AID 1174).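 Note: MM1S multiple myeloma cell line; test concentration not given here.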 To be noted: higher = more signal, called active from +8 up or from −8 down.
The target of assay [4] is Dihydroorotate dehydrogenase (quinone), mitochondrial (Plasmodium falciparum (isolate 3D7)) (UniProt Q08210). The experiment in a line: inhibition of P. falciparum DHODH – biochemical, C-terminal His tag, absorbance 600 nm, primary screen (AID 1175).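 Note: recombinant parasite enzyme with a five histidine tag at its C terminus; test concentration not given here.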 To be noted: PfDHODH enzyme, DCIP absorbance 600 nm; higher = more signal, called active from +8 up or from −8 down.
Assay [5] is described as follows: inhibition of PAO1 biofilm formation – strain PAO1, LB-PBS medium, absorbance 600 nm, primary screen (AID 1176). Note: test concentration not given here. To be noted: P. aeruginosa PAO1 growth/biofilm, A600, 12 h; higher = more signal.
Assay [6] can be described thus: growth modulation of vineyard yeast isolate – strain RM11-1a, OD600, basal, 24 h, primary screen (AID 1177).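 Note: cultures grown under basal conditions with no added stressor; test concentration not given here.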 To be noted: S. cerevisiae RM11-1a growth, OD600, 24 h; higher = more signal, called active from +8 up or from −8 down.
The nature of assay [7]: growth of efflux-deficient E. coli DRC39 – strain DRC39, OD650, 24 h, E. coli filamentation inducers, primary screen (AID 1178).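 Note: growth measured as culture turbidity by optical density at 650 nm; test concentration not given here.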 To be noted: E. coli DRC39 acrAB, higher = more signal, called active from +8 up or from −8 down.
Assay [8] in a line: growth of efflux-deficient E. coli DRC39 – strain DRC39, OD650, 48 h, E. coli filamentation inducers, primary screen (AID 1179).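 Note: screen aims at cell division blockers that make cells filament.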 To be noted: E. coli DRC39 delta-acrAB growth, higher = more signal, called active from +8 up or from −8 down.
Assay [9] is described as follows: viability profiling in RPMI8226 myeloma cells – cell-based, resazurin fluorescence, basal, 24 h, PK04 Diversity Set, profiling panel (AID 1180).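 Note: RPMI8826 multiple myeloma cell line at 5000 cells per well; test concentration not given here.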 To be noted: higher = more signal.
Assay [10] has as its target E3 ubiquitin-protein ligase XIAP (Homo sapiens) (UniProt P98170). The experiment in a line: small molecules binding XIAP protein – biophysical, small-molecule microarray, fluorescence 635 nm, primary screen (AID 1181).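 Note: score merges 667 nm emission and signal to noise over triplicate slides.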 To be noted: higher = more signal.

Active and inactive are the calls of the source. Unless noted, the rule behind the calls is not given here.

Dihydroorotate dehydrogenase (quinone), mitochondrial (Plasmodium falciparum (isolate 3D7)), sequence (Q08210 whole entry, looked up): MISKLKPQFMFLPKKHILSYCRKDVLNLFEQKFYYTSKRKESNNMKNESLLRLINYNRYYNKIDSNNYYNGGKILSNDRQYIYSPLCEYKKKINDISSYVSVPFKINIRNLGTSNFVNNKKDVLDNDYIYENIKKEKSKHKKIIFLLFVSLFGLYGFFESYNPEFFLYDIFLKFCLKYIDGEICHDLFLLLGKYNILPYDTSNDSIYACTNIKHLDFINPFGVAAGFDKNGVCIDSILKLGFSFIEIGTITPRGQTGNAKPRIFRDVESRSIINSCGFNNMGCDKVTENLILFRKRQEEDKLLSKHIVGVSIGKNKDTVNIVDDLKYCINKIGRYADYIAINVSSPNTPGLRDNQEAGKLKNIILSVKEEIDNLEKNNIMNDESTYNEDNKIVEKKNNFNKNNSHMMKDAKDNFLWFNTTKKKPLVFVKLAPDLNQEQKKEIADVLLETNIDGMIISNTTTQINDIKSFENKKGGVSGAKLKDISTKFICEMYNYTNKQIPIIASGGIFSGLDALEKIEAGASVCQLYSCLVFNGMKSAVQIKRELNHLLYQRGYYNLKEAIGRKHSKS
E3 ubiquitin-protein ligase XIAP (Homo sapiens), sequence (P98170 whole entry, looked up): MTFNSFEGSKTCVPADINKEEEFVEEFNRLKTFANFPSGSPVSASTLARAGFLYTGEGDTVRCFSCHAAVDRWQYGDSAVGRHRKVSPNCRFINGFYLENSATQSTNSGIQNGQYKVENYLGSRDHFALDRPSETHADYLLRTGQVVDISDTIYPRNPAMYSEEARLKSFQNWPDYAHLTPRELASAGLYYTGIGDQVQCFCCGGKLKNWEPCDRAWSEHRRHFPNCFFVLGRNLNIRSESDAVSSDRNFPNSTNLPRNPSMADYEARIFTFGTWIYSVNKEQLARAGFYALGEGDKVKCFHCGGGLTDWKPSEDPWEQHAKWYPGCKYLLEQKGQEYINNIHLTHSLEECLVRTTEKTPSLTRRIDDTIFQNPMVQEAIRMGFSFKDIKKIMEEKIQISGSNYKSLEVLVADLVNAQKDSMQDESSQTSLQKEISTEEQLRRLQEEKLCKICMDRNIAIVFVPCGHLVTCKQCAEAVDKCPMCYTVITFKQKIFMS

Take `COC(=O)[C@]1(Cc2ccccc2CN=[N+]=[N-])N=C(c2ccc(OCCCO)cc2)O[C@@H]1c1ccccc1CN=[N+]=[N-]`: the z-score in assay [1] is -1.27; in assay [2], 0.803 (inactive); in assay [3] it was -3.36 (inactive); in assay [5] it was 3.93 (inactive); in assay [6] it was 2.92 (inactive); in assay [7], 2.1 (inactive). Moreover, the values for the z-score in assay [8] and in assay [9] were 1.6 (inactive) and -4.23, respectively. The composite z-score in assay [4] is 1.36 (inactive); in assay [10], -0.0025.
With `O=[N+]([O-])c1ccc(C[n+]2ccc(-c3ccc(CO)cc3)cc2)o1`, the z-score was -0.216 in [1]; -5.16 (inactive) in assay [2]; -0.979 (inactive) in assay [3]; 0.503 (inactive) in assay [5]; -0.0644 (inactive) in assay [6]; -1.11 (inactive) in assay [7]. Besides, the z-score in assay [8] is -0.495 (inactive); in [9], -0.904. The values for the composite z-score in [4] and in [10] were -1.94 (inactive) and -0.0047, respectively.
In the case of `COCCCNC(=O)[C@@]1(Cc2ccccc2I)c2ccccc2C(=O)N(Cc2ccccc2Cl)[C@H]1c1ccc(CO)cc1`, the z-score in assay [1] was 1.01; in [2] it was -1 (inactive); in assay [3], 1.59 (inactive); in assay [5], 0.112 (inactive); in assay [6], -0.0403 (inactive); in [7], 0.0867 (inactive). Also, the z-score in [8] was 0.607 (inactive); in assay [9], 1.82. Further, the composite z-score is -0.278 (inactive) in assay [4] and 0.186 in assay [10].
As to `CCN(CC)c1ccc(N2CC=CC34O[C@@H]5/C=C\CCCOC(=O)C5[C@H]3C(=O)N(CCCCCO)[C@@H]4C2=O)cc1` (stereo not given in full), the z-score in [1] is -0.162; in [2] it was -0.606 (inactive); in assay [3], 0.361 (inactive); in [5], -0.553 (inactive); in [6], -0.27 (inactive); in assay [7], -0.388 (inactive). The z-score in assay [8] was -0.241 (inactive); in assay [9], 0.681. Moreover, the composite z-score in assay [4] is -0.706 (inactive); in assay [10], -0.0264.
For the compound `CCC[C@@H]1C[C@@]1(CCC)[C@@H](NC(=O)c1cccs1)c1ccc(Cl)cc1`, the z-score was 1.82 in [1]; -0.779 (inactive) in [2]; 1.19 (inactive) in assay [3]; 0.852 (inactive) in [5]; 0.235 (inactive) in [6]; 0.279 (inactive) in assay [7]. Moreover, the z-score was 0.372 (inactive) in assay [8] and 2.95 in assay [9]. For the same compound, the composite z-score was -0.118 (inactive) in [4] and -0.193 in [10].
`COCC(=C=CC[C@@H](O)c1ccccc1OCCO)C[C@@H](O)COCc1ccccc1`: the z-score in [1] is 0.905; in [2], -0.413 (inactive); in [3], 1.26 (inactive); in assay [5], 0.191 (inactive); in [6] it was -2.04 (inactive); in assay [7], 2.4 (inactive). The z-score is 1.6 (inactive) in assay [8] and 0.935 in [9]. Moreover, the figures for the composite z-score in assay [4] and in assay [10] were -1.47 (inactive) and 0.145, respectively.
Take `CCCC=C(CCC)[C@@H](NS(=O)(=O)c1ccccc1)c1ccc(C(F)(F)F)cc1`: the z-score in assay [1] was -0.574; in [2], 0.892 (inactive); in assay [3], -2.56 (inactive); in assay [5], -0.415 (inactive); in assay [6], 1.07 (inactive); in [7], -0.28 (inactive). Besides, the z-score in assay [8] was -0.428 (inactive); in assay [9], -3.59. Moreover, the composite z-score in [4] was -0.62 (inactive); in assay [10] it was 0.0039.
For the compound `COCCCNC(=O)[C@@]1(Cc2ccccc2CN=[N+]=[N-])N=C(c2ccc(OCCCO)cc2)O[C@H]1c1ccccc1N=[N+]=[N-]`, the z-score in assay [1] was -0.208; in [2], -0.255 (inactive); in [3], -1.18 (inactive); in assay [5], 0.413 (inactive); in assay [6] it was 0.587 (inactive); in assay [7], 1.86 (inactive). The z-score is 1.08 (inactive) in [8] and -2.65 in [9]. In addition, the composite z-score in assay [4] is 1.13 (inactive); in assay [10], -0.0592.
On to `CCCC[C@H]1OB(O)C[C@H]2C1=C(COc1ccccc1)Cn1c(=O)n(-c3ccccc3)c(=O)n12`, for which the z-score is -0.0243 in [1]; -6.02 (inactive) in [2]; -0.0638 (inactive) in [3]; 0.294 (inactive) in assay [5]; 0.458 (inactive) in [6]; 0.232 (inactive) in [7]. In addition, the results for the z-score in assay [8] and in assay [9] were 0.0306 (inactive) and -0.0851, respectively. Also, the figures for the composite z-score in assay [4] and in assay [10] were -2.51 (inactive) and -0.327, respectively.
On to `[N-]=[N+]=NCc1ccccc1[C@H]1OC(c2ccc(OCCCO)cc2)=N[C@@]1(Cc1ccccc1N=[N+]=[N-])C(=O)NCCN1CCOCC1`, for which the z-score in assay [1] is -0.634; in assay [2], -1.11 (inactive); in assay [3], -1.22 (inactive); in [5], 0.591 (inactive); in assay [6], 1.41 (inactive); in assay [7], -0.0057 (inactive). Further, the z-score in assay [8] was -0.357 (inactive); in assay [9], -1.17. For the same compound, the composite z-score is 1.15 (inactive) in assay [4] and -0.0414 in assay [10].
Turning to `C[C@H]1NC(=O)C([C@@H](C)OCc2ccccc2)NC(=O)[C@@]23C(=O)N[C@@H](Cc4ccccc4)C2[C@H](C)[C@@]2(C)O[C@H]2C3/C=C/CC/C=C/CNC1=O` (stereo not given in full), the z-score in assay [1] is -1.3; in assay [2], -0.782 (inactive); in assay [3], 0.737 (inactive); in assay [5], -0.766 (inactive); in [6] it was 0.604 (inactive); in [7] it was 1.36 (inactive). The z-score was 0.336 (inactive) in assay [8] and 0.189 in assay [9]. Also, the figures for the composite z-score in assay [4] and in assay [10] were 0.855 (inactive) and 0.13, respectively.

Values taken from PubChem BioAssay.
